From PubChem BioAssay
Active and inactive are the calls of the source.

Columns and labels:
[1] = binders of probe aFSTL3 on microarray, primary screen, stem cell growth factor project, biochemical, small-molecule microarray, fluorescence 635/667 (AID 1064); settings: higher = more signal;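 further: measures binding of the biotinylated anti-FSTL3 antibody to printed compounds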
[2] = binders from COS7 lysate, DM2A8 probe, primary screen, torsin A project, cell lysate, small-molecule microarray, fluorescence 635/667 (AID 1065); settings: higher = more signal, COS7 lysate expressing mutant human TOR1A
[3] = binders of probe aFGF2 on microarray, primary screen, stem cell growth factor project, biochemical, small-molecule microarray, fluorescence 635/667 (AID 1067); settings: higher = more signal;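 further: measures binding of biotinylated aFGF2 protein to printed compounds on slides; z-score merges feature fluorescence and signal-to-noise across triplicate slides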
[4] = binders of probe aFGF10 on microarray, primary screen, stem cell growth factor project, biochemical, small-molecule microarray, fluorescence 635/667 (AID 1071); settings: higher = more signal;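 further: score merges 667 nm spot intensity and signal to noise from triplicate slides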
[5] = molecular target: Neurogenic locus notch homolog protein 2 (Homo sapiens) (UniProt Q04721); assay: Notch2 binders on small-molecule microarrays, primary screen, biochemical, small-molecule microarray, 635 nm fluorescence, stem cell growth factors (AID 1073); settings: Notch2 binding, higher = more signal
[6] = molecular target: Pro-neuregulin-1, membrane-bound isoform (Homo sapiens) (UniProt Q02297); assay: NRG1 binders on small-molecule microarrays, primary screen, psychiatric disease protein project, biochemical, small-molecule microarray, fluorescence 635/667 (AID 1075); settings: NRG1 binding, 635 nm fluorescence, higher = more signal;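 further: score combines 667 nm spot fluorescence with signal to noise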
[7] = test system: Neuregulin-1 EGF-like domain; assay: binders of neuregulin-1 EGF-like domain, primary screen, biochemical, small-molecule microarray, 635 nm fluorescence (AID 1081); settings: small-molecule microarray binding, higher = more signal;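 further: binding of the protein to compounds printed on small-molecule microarray slides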
[8] = FRG1 promoter luciferase signal modulators, primary screen, FRG1 inhibition for FSHD, cell-based, C2C12 myotubes, firefly/Renilla luciferase, luminescence (AID 1084); settings: higher = more signal, called active from +8 up or from −8 down
[9] = binders of probe aFST on microarray, primary screen, stem cell growth factor project, biochemical, small-molecule microarray, fluorescence 635/667 (AID 1086); settings: higher = more signal;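 further: score merges 667 nm fluorescence with signal-to-noise of each printed compound spot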
[10] = binders of probe aHhip on microarray, primary screen, stem cell growth factor project, biochemical, small-molecule microarray, fluorescence 635/667 (AID 1087); settings: higher = more signal;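 further: score merges spot fluorescence at 667nm with spot signal to noise ratio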

Sequence of Pro-neuregulin-1, membrane-bound isoform (Homo sapiens) (Q02297 whole entry, looked up, the tested form may be a part, canonical isoform): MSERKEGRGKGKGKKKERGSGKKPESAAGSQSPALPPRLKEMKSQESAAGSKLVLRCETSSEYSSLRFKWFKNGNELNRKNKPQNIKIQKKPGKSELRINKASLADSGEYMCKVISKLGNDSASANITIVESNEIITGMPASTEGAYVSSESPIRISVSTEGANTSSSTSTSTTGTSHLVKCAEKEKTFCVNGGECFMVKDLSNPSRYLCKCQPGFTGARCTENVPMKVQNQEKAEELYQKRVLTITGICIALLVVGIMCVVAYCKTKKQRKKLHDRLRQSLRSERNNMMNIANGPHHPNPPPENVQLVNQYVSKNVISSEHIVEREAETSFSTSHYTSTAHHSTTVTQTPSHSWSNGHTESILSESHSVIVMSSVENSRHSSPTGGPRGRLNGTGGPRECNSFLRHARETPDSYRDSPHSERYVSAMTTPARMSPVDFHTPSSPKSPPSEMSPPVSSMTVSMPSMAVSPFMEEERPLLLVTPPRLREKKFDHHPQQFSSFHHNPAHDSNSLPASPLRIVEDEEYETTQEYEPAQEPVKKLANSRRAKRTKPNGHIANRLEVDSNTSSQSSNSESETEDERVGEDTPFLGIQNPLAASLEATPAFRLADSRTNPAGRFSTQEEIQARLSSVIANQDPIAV
Sequence of Neurogenic locus notch homolog protein 2 (Homo sapiens) (Q04721 whole entry, looked up, canonical isoform): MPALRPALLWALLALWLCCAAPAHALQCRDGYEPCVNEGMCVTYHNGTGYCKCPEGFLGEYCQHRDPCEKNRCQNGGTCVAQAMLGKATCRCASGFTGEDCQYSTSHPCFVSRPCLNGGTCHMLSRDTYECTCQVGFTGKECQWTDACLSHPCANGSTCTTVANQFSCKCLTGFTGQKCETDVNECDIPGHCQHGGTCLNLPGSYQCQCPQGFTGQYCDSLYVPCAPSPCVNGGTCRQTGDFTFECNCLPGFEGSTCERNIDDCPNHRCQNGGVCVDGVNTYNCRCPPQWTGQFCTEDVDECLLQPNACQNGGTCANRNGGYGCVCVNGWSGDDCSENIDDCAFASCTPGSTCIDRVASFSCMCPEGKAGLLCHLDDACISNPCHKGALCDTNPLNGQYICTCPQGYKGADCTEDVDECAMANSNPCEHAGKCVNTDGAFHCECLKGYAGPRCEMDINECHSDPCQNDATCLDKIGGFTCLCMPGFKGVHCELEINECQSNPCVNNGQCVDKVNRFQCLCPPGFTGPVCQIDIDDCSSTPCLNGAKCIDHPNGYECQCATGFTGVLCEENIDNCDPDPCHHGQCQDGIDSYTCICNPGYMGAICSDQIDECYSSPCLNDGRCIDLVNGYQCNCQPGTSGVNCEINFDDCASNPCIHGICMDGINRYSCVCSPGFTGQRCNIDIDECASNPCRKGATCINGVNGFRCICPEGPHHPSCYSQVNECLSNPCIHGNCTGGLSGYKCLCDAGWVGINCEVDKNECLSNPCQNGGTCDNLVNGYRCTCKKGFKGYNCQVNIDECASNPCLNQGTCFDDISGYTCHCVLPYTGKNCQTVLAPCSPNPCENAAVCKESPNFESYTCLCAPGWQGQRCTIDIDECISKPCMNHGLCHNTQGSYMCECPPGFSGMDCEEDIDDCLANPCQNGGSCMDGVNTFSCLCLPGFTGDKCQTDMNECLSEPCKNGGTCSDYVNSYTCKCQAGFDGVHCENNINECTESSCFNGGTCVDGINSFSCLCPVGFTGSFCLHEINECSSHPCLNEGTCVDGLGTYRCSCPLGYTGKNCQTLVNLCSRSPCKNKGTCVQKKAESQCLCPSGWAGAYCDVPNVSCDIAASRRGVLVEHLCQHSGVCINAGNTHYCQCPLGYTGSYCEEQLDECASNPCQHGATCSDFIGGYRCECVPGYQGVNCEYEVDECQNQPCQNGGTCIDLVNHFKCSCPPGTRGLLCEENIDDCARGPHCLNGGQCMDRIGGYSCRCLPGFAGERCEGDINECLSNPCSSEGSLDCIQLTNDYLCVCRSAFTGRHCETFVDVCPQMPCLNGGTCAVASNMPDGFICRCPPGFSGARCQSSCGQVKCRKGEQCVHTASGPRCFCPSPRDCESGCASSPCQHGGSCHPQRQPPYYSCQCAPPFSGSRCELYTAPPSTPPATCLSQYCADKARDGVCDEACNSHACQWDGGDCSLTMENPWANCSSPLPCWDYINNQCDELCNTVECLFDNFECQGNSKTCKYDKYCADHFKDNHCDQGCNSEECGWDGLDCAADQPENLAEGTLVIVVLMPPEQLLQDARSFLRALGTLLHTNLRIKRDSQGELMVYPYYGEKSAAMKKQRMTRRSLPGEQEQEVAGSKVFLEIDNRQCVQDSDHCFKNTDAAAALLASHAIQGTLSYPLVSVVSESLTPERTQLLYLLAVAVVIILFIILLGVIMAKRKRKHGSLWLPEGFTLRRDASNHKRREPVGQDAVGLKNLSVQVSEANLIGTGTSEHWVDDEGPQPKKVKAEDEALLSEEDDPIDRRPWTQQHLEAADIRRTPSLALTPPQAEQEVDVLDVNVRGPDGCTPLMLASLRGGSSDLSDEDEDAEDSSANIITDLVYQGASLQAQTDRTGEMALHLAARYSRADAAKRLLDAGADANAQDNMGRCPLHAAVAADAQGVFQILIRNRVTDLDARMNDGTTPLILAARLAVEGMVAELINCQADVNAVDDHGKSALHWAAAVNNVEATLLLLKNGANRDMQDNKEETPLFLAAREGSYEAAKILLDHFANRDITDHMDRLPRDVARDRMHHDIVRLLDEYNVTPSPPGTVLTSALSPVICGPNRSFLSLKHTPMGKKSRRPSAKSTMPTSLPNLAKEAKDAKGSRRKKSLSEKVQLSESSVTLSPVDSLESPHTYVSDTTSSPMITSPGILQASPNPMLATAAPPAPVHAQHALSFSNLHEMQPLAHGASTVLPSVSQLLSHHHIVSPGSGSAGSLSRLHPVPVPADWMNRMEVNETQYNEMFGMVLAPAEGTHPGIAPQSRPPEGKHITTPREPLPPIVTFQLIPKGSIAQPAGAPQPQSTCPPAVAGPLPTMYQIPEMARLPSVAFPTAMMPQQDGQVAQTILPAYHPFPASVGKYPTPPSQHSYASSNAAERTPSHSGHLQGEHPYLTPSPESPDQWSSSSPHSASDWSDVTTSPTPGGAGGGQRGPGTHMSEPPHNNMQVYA

SMILES	composite z-score [1]	composite z-score [2]	composite z-score [3]	composite z-score [4]	composite z-score [5]	composite z-score [6]	composite z-score [7]	z-score [8]	composite z-score [9]	composite z-score [10]
COC(=O)[C@H]1[C@@H](O)[C@@]2(O)c3ccccc3O[C@@]2(c2ccccc2)[C@@H]1c1ccccc1	1.08	0.177	-0.114	0.269	0.254	-0.68	0.768	-0.886 (inactive)	0.0643	-0.301
CC(C)=CCCC(C)=CCON=C1C[C@@H](O)[C@@H](O)[C@@H]2[C@@H]3C(=O)N(Cc4ccccc4)C(=O)[C@@H]3CC[C@@H]12	-0.249	0.585	-0.0548	0.649	0.194	0.34	1.05	0.365 (inactive)	0.172	0.204
CO[C@H](C1CCCCC1)[C@H](C)C=CCC(=O)OCCCc1ccccc1	-0.13	0.216	-0.155	-0.104	-0.163	-0.137	-0.647	0.567 (inactive)	-0.175	-0.145
COCCNC(=O)OCC1CCCC2(CC(OC(=O)NCc3ccc4c(c3)OCO4)CC(CCC(=O)N[C@@H](C)C(=O)OC)O2)O1 (stereo not given in full)	-0.463	0.362	-0.116	0.387	1.05	0.191	0.699	0.502 (inactive)	0.171	-0.0994
CCN1C(=O)[C@H]2[C@H]3[C@H](O)[C@H](O)CC(=O)[C@@H]3CC[C@H]2C1=O	-0.676	0.0277	-0.0692	0.463	0.575	0.379	1.01	-0.136 (inactive)	0.276	-0.226
COC(=O)CC=C[C@@H](C)[C@@H](C=NO[C@@H](C)c1cc(-c2c(C)cc(C)cc2C)no1)NS(=O)(=O)c1ccc(C)cc1	1.38	-0.498	-0.144	-1.29	-1.06	-0.647	-0.631	0.295 (inactive)	-0.176	-0.236
CCCCC#C[C@@H]1C=C[C@H](Oc2ccc(C(=O)OC)cc2)[C@@H](COC(=O)OCC)O1	-0.367	0.956	-0.0874	0.495	0.65	0.338	0.733	-2.03 (inactive)	0.153	0.178
CCOC(=O)[C@H](Cc1ccccc1)NC(=O)CCC1CC(OC(=O)NCCc2ccc(F)cc2)CC2(CCCC(COC(=O)NCCc3ccc(Cl)cc3)O2)O1 (stereo not given in full)	-0.431	-0.0057	-0.0523	0.248	0.622	0.843	0.872	0.301 (inactive)	0.233	0.0623
CC(CCN1CCCc2nc(C)c(C)cc21)=NO[C@@H](C)c1cc(-c2c(C)cc(C)cc2C)no1	-0.34	-0.685	-0.0069	0.338	0.121	0.732	0.8	-0.682 (inactive)	0.0731	-0.166
CC(C)[C@@H](OCc1ccccc1)[C@H](C)C=NOC[C@@H](O)COCc1ccco1	-0.457	0.84	-0.251	-0.416	-1.08	-0.417	-0.569	0.887 (inactive)	-1.53	-0.302
COc1cccc([C@H]2Oc3ccc(OC)cc3C(=NOC[C@@H](O)COCc3ccco3)[C@@H]2O)c1	-0.434	0.0488	-0.158	-1.12	-1.29	-0.984	-1.7	-0.765 (inactive)	-0.625	-0.388
C[C@H]1CC[C@H]2C(=O)O[C@H](COc3ccc(C(C)(C)C)cc3)CN2[C@@H]1c1ccc(Br)cc1	-0.135	0.169	-0.053	-0.0634	-0.0332	0.724	-0.536	-0.0935 (inactive)	0.125	-0.371
C#CCCCON=C1C[C@@H](O)[C@@H](O)[C@@H]2[C@@H]3C(=O)N(C(C)(C)C)C(=O)[C@@H]3CC[C@H]12	1.86	1.01	-0.0245	-0.104	0.162	-0.431	-0.58	-0.247 (inactive)	0.774	-0.122
CC(C)=NOC[C@@H](C)[C@H](OCc1ccccc1)C(C)C	0.245	-0.381	-0.147	-0.303	-0.885	-0.277	-0.372	0.755 (inactive)	-0.21	0.163
COc1ccc(O[C@H]2C=C[C@@H](c3ccccc3)O[C@@H]2COC(=O)CCC(C)=NOC(C)CN2CCCc3nc(C)c(C)cc32)cc1 (stereo not given in full)	-0.451	-0.395	-0.062	0.623	0.571	0.858	0.967	-0.863 (inactive)	0.506	-0.199
COCOc1ccc(Br)cc1C(=O)[C@@H]1O[C@H]1c1cccc(OC)c1	-0.305	-0.0196	-0.122	0.204	0.333	-0.268	0.287	-0.0714 (inactive)	-0.0156	-0.202
Cc1cc2c(nc1C)CCCN2CC(O)CN1CCCc2nc(C)c(C)cc21	0.472	1.49	0.178	0.204	0.4	0.752	0.998	-0.0397 (inactive)	0.759	1.35
